Shown are actives, neighbours in structure and some others; about 10% of the full set was active somewhere.
Lamin A splicing: qHTS Assay for Modulators of Lamin A Splicing; Potency, µM (series often up to 46.1 µM), for the others: at the top dose ratio change, negative = inhibition, most hits filed as inhibitors; 0.01% of 200,000 active; HeLa LMNA splicing GFP/RFP minigene ratio, 48 h; AID 1487, 2009; active = well fitted inhibition curve with a large enough effect in the signal ratio, with a control signal flat, not every such curve was filed as active; inconclusive = small, poorly fitted or top-dose-only effect, or effect the other way, or a change in a side signal; the % refers to the signal ratio; note: potency is the fitted concentration of half-maximal effect
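S3 HeLa stable clones carrying a lamin A-EGFP splicing minigene plus DsRed2 were seeded at 600 cells/well in Opti-MEM with 2% FBS, pin-dosed and incubated 48 h at 37°C. Acumen cytometry (488 nm) gave the GFP/RFP total-intensity ratio.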
PNC assembly inh: High Content Assay for Compounds that inhibit the Assembly of the Perinucleolar Compartment. PC3M PTB-GFP, PNC prevalence imaging, 16 h; hits give low values. activity change (PNC), negative = inhibition, % at 10 µM. 3.1% of 140,000 active. AID 2417, 2010;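 active = readout at or below -70, meaning at least 70% loss of cells showing the perinucleolar compartment, a nuclear body marking cancer cells; inconclusive = readout between -30 and a set limit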;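 note: plate controls were DMSO wells for no effect and camptothecin positive control wells for full effect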
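Compounds are pinned in duplicate onto adhered PC3M cells stably expressing GFP-tagged PTB and incubated 16 h at 37 C. Cells are then fixed, nuclei stained with Hoechst, and PNC-positive cells counted.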
ALDH1A1 inh: qHTS Assay for Inhibitors of Aldehyde Dehydrogenase 1 (ALDH1A1). Aldehyde dehydrogenase 1A1 (Homo sapiens), P00352. Purified ALDH1A1, NADH fluorescence, propionaldehyde substrate. Potency, µM (top dose mostly 75.3 µM), inactives show top-dose activity, negative = inhibition, most hits filed as inhibitors. 7.3% of 220,000 active;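 note: potency is the fitted concentration of half-maximal effect; plate controls were no enzyme wells and a reference inhibitor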
HPGD inh: qHTS Assay for Inhibitors of HPGD (15-Hydroxyprostaglandin Dehydrogenase) | purified HPGD, NADH fluorescence kinetic, PGE2 substrate | 4.3% of 150,000 active | Potency, µM, for inactives: at the top dose activity change, negative = inhibition, most hits filed as inhibitors; note: potency is the fitted concentration of half-maximal effect
Target sequence (P15428 whole entry, looked up): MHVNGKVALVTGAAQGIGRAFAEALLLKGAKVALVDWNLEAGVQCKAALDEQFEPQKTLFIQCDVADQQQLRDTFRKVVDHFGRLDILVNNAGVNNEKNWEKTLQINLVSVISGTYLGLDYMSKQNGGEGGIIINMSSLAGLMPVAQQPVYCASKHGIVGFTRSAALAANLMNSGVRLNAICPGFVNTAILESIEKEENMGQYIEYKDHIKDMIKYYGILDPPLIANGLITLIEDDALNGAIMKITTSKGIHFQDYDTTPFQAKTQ
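20 nM HPGD preincubated 15 min at room temperature with compound in 50 mM Tris-HCl pH 8, 0.01% Tween 20. Started with 1 mM NAD+ and 30 uM prostaglandin E2; NADH fluorescence (360/450 nm) read 5 times over 30-s intervals, last minus first.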
Luc counter: Counterscreen for Luciferase (Kinase-Glo TM) Inhibition | Kinase-Glo luciferase, ATP luminescence, 8 min | Potency, µM (doses to about 38.3 µM), inactives show at the highest dose activity change, negative = inhibition, hits mostly inhibitors | 0.28% of 200,000 active; active = well fitted inhibition curve with a large enough effect; inconclusive = small, poorly fitted or top-dose-only effect; note: potency is the fitted concentration of half-maximal effect; nearly all actives have a fitted effect of over 60% in size
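Recombinant Kinase-Glo luciferase, 10 uM ATP (linear range), luciferin; imidazole pH 7.2 / KCl / MgCl2 / Tween / BSA buffer; 8 min RT; luminescence.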
Active calls of the source: *; u = inconclusive; x = no result given; [ ] = dose if it differs, or a comment. Unless noted, calls come from the whole dose curve; as a rule, active = well fitted inhibition curve with a large enough effect (not every such curve was filed as active); inconclusive = small, poorly fitted or top-dose-only effect, or another doubt; inactive = no such curve, though single readings can be large or run the other way. Unless noted, % is set by controls: 0 for no effect and ±100 for the full control effect.

SMILES	Lamin A splicing	PNC assembly inh	ALDH1A1 inh	HPGD inh	Luc counter
CC1CCC(NC(=O)Nc2cccs2)CC1 (stereo not drawn)	11%	39	u	u	0%
Cc1ccc(Nc2nc(N/N=C\c3ccc4c(c3)OCO4)nc(N3CCOCC3)n2)cc1	x	x	-7%	x	-4%
COc1ccc2c(CCNC(=O)CN3C(=O)c4ccccc4C3=O)c[nH]c2c1	-12%	u	-6%	-7%	-2%
CCOC(=O)C1=C(C)NC(SCC(=O)OC)=C(C#N)C1c1ccc(C(=O)OC)cc1 (stereo not drawn)	8%	-20	u	u	11%
CCCCS(=O)(=O)/C=C\C=C/S(=O)(=O)CCCC	u	u	4µM*	25µM*	12%
COC(=O)c1ccccc1NC(=O)CSc1nnc(-c2ccncc2)o1	u	4	18µM*	-21%	-2%
CCn1cc(C(=O)NCc2ccco2)c(=O)c2cc(S(=O)(=O)N3CCCC3)ccc21	x	x	25µM*	x	3%
Nc1ccccc1C(=O)C[C@@H](N)C(=O)O	x	x	0%	x	x
O=C(NCc1ccco1)C(c1cccs1)N(C(=O)C1COc2ccccc2O1)c1cccc(O)c1 (stereo not drawn)	u	-116*	-12%	-2%	5%
COc1ccc(CCCc2nnc(SCC(=O)Nc3ccc(C)cc3)o2)cc1C	1%[46 µM]	x	x	x	x
CC(=O)N1CCC2(CC1)CN(C(=O)Nc1cccc(C#N)c1)C2	x	x	2%	-4%	1%
O=c1cc(CN2CCN(c3ccccc3)CC2)c2cc(O)c(-c3ccccc3)cc2o1	0%	u	u	-20%	-6%
O=C(NN=C1CCCC1)c1[nH]c2ccc(Cl)cc2c1-c1ccccc1	x	x	11µM*	x	x
COc1ccc(C2C=C(c3ccc(F)cc3)NC(=S)N2)cc1OC (stereo not drawn)	u	x	u	x	3%
c1ccc(N2CCN(c3cnc4ccccc4n3)CC2)cc1	0%	-2	u	22µM*	-7%
CC(C)N(Cc1ccccc1)S(=O)(=O)c1ccc(N2CCCCS2(=O)=O)cc1	-5%[46 µM]	x	x	x	x
CCOC(=O)C(C(=O)OCC)c1cc(Br)c2noc3c2c1C(=O)c1ccccc1-3	u	-83*	10µM*	u	-11%
COCCNC(C(=O)Nc1ccc([N+](=O)[O-])cc1Br)c1ccccc1 (stereo not drawn)	u	-7	13µM*	-16%	-1%
CN(C)S(=O)(=O)c1cccc(C(=O)NCC2CCCO2)c1 (stereo not drawn)	-3%	12	3%	-15%	5%
O=C(NN1C(=O)C2C(c3ccccc3)C=CC(c3ccccc3)C2C1=O)c1ccncc1 (stereo not drawn)	x	x	-11%	x	x
CCOC(=O)c1c(N)sc(C(=O)N2CCOCC2)c1C	-8%	-100*	3%	-25%	0%
COc1ccccc1NS(=O)(=O)c1cc(NC(=O)C(C)C)ccc1N1CCCCC1	x	x	9.5µM*	x	-2%
O=C(CNC(=O)c1ccco1)OCc1c(F)cccc1Cl	-1%	68	14%	0%	2%
CC(C)n1nc(C(=O)Nc2nnc(C3CC3)s2)c2ccccc2c1=O	x	x	-3%	x	-2%
CO/N=C/NC(=O)c1ccc([N+](=O)[O-])c(CS(=O)(=O)c2ccc(Cl)cc2)c1	3%	29	6%	-23%	-3%
CCNC(=O)c1cc2ccccc2o1	0%	21	10%	-4%	2%
COc1ccc(CCNS(=O)(=O)c2ccc(S(=O)(=O)N3CCCC3)cc2)cc1OC	u	-12	u	4%	-3%
Cc1cc(=O)oc2cc(O)c(O)cc12	7%	x	u	u	-3%

Assay outcomes from PubChem BioAssay.
